Columns and labels:
Experiment in all cases: log2 ratio of Biotin-Ahx-Ub-VS probe labelling (fragment/DMSO); higher = less target engagement (more negative = stronger competition), active = hit call of the paper (q ≤ 0.05, log2 ratio ≤ -1)
Settings in all cases: compound concentration: 200 uM; treatment time: 3 h
ALG13 = molecular target: T1, ALG13 (UniProt Q9NP73)
T1 sequence (whole entry): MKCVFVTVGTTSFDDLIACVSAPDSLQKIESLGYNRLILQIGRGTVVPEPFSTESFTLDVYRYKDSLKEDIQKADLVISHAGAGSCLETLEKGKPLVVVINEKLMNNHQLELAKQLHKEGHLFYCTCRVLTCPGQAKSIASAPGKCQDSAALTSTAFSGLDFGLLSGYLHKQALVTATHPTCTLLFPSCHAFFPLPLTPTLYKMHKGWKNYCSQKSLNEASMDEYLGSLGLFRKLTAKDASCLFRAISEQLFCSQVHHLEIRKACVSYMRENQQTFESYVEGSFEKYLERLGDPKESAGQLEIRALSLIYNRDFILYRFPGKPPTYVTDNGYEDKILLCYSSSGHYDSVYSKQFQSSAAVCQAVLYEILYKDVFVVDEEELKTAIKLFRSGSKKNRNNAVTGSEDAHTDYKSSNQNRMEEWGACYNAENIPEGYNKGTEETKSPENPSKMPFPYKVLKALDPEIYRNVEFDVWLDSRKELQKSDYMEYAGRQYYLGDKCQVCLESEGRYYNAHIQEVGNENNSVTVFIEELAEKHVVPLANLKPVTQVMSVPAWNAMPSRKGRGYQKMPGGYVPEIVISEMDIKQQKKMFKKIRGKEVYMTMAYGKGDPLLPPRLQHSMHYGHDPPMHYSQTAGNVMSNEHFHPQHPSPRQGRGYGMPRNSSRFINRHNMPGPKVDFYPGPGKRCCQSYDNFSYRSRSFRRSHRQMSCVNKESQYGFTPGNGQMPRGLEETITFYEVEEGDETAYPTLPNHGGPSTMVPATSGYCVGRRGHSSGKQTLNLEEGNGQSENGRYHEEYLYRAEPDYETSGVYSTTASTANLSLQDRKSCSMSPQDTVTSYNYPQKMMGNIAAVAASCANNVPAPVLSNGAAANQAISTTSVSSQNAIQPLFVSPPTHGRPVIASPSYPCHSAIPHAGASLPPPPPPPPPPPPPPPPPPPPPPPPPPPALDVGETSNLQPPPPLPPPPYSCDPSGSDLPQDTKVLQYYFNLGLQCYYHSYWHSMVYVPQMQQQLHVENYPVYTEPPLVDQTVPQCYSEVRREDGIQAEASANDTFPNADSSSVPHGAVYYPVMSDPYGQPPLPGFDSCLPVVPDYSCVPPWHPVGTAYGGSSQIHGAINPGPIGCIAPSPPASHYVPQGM
Procedure, shortened: (§1)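 Average log2 ratios of fragment over vehicle were obtained by unpaired t-test from global-median-normalised Spectronaut label-free quantities. Proteins with ≥2 unique peptides were included. HEK293T lysate (495 µg per sample) was treated in triplicate with fragment at 200 µM or vehicle for 3 h, then with Biotin-Ahx-Ub-VS at 0.5 µM final for 1 h, and labelled DUBs were NeutrAvidin-enriched and run by diaPASEF LC-MS/MS.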

ATXN3 = ATXN3 (UniProt P54252)
ATXN3, sequence (P54252 whole entry): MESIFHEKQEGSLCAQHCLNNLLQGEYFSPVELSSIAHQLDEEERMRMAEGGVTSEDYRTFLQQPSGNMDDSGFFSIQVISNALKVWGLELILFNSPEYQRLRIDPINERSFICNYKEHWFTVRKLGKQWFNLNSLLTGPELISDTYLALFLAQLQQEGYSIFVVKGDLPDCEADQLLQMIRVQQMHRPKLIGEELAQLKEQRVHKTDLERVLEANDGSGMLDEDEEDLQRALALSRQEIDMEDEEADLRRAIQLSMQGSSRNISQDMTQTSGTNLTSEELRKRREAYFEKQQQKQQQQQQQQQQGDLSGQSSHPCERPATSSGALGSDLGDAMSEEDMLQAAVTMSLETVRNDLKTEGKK
Procedure, shortened: as §1

BAP1 = molecular target: T2, BAP1 (UniProt Q92560)
T2 sequence (whole entry): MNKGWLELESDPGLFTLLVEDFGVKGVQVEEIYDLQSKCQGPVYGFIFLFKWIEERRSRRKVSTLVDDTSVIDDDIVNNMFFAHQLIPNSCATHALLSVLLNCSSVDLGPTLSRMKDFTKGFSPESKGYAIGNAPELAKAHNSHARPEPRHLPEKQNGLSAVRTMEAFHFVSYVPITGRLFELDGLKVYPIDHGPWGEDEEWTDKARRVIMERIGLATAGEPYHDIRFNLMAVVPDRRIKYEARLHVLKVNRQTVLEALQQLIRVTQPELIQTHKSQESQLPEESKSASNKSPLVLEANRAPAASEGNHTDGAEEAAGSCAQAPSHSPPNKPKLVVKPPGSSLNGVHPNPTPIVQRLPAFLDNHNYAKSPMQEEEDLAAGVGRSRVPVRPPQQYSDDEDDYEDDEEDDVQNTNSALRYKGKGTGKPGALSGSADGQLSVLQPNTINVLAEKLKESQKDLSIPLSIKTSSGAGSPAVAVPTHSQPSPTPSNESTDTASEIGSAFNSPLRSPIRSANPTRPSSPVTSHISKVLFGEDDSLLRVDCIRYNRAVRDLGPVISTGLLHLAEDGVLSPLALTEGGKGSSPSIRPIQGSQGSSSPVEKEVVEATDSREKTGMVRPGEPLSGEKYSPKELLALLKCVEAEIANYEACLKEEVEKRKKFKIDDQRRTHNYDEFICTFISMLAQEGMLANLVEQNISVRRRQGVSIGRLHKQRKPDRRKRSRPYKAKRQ
Procedure, shortened: as §1

EIF3F = EIF3F (UniProt O00303)
EIF3F, sequence (O00303 whole entry): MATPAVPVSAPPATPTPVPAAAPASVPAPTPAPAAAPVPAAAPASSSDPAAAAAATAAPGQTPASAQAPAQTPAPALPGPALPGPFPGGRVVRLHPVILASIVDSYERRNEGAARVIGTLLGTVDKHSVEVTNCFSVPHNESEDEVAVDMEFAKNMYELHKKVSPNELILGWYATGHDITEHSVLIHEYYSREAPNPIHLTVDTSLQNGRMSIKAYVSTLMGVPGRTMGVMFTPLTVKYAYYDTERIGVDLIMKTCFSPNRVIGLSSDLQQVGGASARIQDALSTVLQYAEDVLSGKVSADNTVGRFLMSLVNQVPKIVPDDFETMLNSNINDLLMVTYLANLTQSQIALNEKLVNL
Procedure, shortened: as §1

EIF3H = EIF3H (UniProt O15372)
EIF3H, sequence (O15372 whole entry): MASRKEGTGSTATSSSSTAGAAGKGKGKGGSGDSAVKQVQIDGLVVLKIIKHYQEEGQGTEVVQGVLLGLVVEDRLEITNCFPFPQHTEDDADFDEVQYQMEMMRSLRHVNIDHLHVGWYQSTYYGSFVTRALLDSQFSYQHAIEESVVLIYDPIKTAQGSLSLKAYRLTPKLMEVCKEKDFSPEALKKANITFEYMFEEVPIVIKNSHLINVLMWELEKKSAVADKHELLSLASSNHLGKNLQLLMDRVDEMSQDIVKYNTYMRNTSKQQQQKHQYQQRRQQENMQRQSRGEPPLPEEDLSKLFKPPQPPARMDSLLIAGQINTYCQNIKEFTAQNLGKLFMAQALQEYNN
Procedure, shortened: as §1

FAM105A = molecular target: T3, FAM105A (UniProt Q9NUU6)
T3 sequence (whole entry): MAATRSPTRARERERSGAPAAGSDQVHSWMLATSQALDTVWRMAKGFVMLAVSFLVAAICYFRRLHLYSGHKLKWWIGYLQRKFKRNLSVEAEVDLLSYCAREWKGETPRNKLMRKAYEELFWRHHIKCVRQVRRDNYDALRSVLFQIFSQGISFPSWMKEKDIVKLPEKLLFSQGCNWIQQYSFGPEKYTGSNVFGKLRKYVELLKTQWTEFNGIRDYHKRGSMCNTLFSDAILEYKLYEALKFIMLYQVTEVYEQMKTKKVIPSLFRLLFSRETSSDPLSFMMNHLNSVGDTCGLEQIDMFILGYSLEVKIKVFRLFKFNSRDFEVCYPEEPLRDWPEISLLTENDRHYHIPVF
Procedure, shortened: as §1

OTUB1 = OTUB1 (UniProt Q96FW1)
OTUB1, sequence (Q96FW1 whole entry): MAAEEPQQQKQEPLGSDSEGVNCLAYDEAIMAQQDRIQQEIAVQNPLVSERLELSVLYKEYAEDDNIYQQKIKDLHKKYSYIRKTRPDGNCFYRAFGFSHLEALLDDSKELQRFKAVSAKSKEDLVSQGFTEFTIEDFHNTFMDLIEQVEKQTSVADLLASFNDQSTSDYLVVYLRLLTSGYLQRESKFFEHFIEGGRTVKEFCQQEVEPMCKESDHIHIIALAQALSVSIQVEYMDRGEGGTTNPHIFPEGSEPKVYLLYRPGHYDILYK
Procedure, shortened: as §1

OTUD4 = molecular target: T4, OTUD4 (UniProt Q01804)
T4 sequence (whole entry): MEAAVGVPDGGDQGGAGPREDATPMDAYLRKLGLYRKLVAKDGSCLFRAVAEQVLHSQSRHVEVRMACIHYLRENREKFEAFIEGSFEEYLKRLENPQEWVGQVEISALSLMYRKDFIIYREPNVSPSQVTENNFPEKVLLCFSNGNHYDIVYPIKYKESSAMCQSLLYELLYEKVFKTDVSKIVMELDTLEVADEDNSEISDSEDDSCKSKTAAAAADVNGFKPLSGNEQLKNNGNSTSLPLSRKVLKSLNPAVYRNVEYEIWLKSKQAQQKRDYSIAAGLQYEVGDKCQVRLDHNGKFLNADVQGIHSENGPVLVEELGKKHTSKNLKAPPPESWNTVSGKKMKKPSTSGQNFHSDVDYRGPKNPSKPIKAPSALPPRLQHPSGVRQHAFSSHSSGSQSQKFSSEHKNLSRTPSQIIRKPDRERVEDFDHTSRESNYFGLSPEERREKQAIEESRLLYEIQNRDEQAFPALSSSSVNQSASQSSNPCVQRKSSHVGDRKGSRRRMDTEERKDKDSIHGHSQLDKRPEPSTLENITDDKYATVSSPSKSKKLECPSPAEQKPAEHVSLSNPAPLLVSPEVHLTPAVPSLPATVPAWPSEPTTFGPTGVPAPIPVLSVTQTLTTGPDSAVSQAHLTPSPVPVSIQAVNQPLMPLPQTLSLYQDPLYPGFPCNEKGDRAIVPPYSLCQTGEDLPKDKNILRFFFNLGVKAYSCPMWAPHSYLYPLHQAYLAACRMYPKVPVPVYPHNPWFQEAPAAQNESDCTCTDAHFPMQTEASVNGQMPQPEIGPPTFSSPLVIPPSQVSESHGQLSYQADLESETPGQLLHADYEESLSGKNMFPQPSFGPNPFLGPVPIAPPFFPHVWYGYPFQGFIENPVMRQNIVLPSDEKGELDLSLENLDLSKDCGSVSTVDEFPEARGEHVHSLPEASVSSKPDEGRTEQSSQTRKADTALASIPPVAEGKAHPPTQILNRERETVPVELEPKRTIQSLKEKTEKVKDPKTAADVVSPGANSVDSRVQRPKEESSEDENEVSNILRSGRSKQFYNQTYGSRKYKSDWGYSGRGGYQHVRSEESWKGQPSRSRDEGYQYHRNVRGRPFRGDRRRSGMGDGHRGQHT
Procedure, shortened: as §1

OTUD5 = molecular target: T5, OTUD5 (UniProt Q96G74)
T5 sequence (whole entry): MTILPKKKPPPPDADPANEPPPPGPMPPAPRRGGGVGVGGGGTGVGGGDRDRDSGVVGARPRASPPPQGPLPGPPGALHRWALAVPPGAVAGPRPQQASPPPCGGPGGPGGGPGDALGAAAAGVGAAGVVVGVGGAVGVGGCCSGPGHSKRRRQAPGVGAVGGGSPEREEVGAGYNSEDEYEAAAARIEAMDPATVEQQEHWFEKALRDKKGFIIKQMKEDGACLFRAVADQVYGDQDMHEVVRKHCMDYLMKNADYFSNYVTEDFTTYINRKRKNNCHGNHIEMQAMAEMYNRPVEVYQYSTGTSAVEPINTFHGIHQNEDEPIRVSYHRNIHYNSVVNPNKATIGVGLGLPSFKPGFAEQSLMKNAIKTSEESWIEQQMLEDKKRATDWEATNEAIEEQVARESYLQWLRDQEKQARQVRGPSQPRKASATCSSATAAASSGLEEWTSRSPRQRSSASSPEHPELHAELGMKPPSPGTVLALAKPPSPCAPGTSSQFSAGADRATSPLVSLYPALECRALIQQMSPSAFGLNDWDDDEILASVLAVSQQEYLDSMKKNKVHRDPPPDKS
Procedure, shortened: as §1

Measured: log2 ratio of Biotin-Ahx-Ub-VS probe labelling

CNC(=O)C1(NC(=O)CCl)CCCCC1
active: BAP1 -1.12
inactive: ALG13 -1.06 | ATXN3 -0.161 | EIF3F -0.192 | EIF3H 0.0858 | FAM105A -0.00491 | OTUB1 0.0146 | OTUD4 -0.439 | OTUD5 -0.0782

Reference: the supplement of paper PMC11732987, “Enantioselective OTUD7B fragment discovery through chemoproteomics screening and high-throughput optimisation” (Communications Chemistry, 2025)
